rRNA inh HTS – inhibits bacterial ribosomal RNA function over humanized ribosomes | E. coli WT GFP vs humanized-ribosome RFP mutants, fluorescence, 24 h; stronger effect = lower value; DMSO median 0, no signal -100 | GFP signal change (wild-type ribosome), % (test concentration not listed) | 350,000 tested, 1.6% active | AID 720706;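 active = significant combined selectivity score with lowered wild-type GFP, culture density cut under 30%, mutant RFP and density less affected; inactive = any of these conditions unmet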
F508del corr – correctors of CFTR F508del function in bronchial epithelial cells | activity (quench increase), % at 7.58 µM | 350,000 tested, 0.36% active | AID 720511 | CFBE cells, YFP halide quenching; stimulated with forskolin plus potentiator P3; % fluorescence drop versus neutral controls;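 active = mean added fluorescence quench of at least 8% versus neutral control, with both replicates also reaching 8%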;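 note: cells transiently co-express mutant CFTR-F508del with the halide-sensitive YFP; corrector assay measuring rescue of mutant channel to the surface after 24 h compound exposure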
ERAP1 HTS inh – inhibitors of human ERAP1 aminopeptidase; AID 652197; inhibition, % at 10.7 µM; 340,000 tested, 0.15% active; recombinant ERAP1, Leu-AMC fluorescence, 60 min; Q9NZ08;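 active = mean replicate inhibition of at least 30%, or all replicates individually reaching that 30% level; inactive = mean below 30% and not every replicate reaching it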;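 note: 0% = neutral control wells and 100% = L-leucinethiol positive control wells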
PvdQ inh – blocks Pseudomonas aeruginosa PvdQ acylase activity; purified PvdQ acylase, fluorescence plate reader; inhibition, % at 10 µM; 340,000 tested, 0.063% active; AID 488965; in the data active = inhibition above about 30%, passing the limit was not always enough;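 note: 0% = vehicle neutral wells and 100% = reference inhibitor wells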
ARNT TACC3 PPI – disrupts binding between human ARNT and TACC3. AlphaScreen His-ARNT PAS-B/GST-TACC3 binding, luminescence; TACC3 fragment carries E629A point mutation. inhibition, % at 9.99 µM. AID 623870. Q9Y6A5. 390,000 tested, 0.66% active;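 active = mean inhibition of replicates at least 50% and at least half of replicates each reaching 50%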;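 note: 0% = complete ARNT plus TACC3 wells and 100% = ARNT alone without TACC3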
Numbers without * were called inactive; · = no result given. Shown are actives, neighbours in structure and some others; about 2.1% of the full set was active somewhere.

SMILES	rRNA inh HTS	F508del corr	ERAP1 HTS inh	PvdQ inh	ARNT TACC3 PPI
COc1cccc(-c2ccc3ncnc(NCc4cccs4)c3c2)c1	0	-4	-3	1	1
COc1ccc(OCC(=O)NNC(=O)c2ccccn2)cc1	·	·	·	-10	67*
COCC(=O)Nc1ccc2c(c1)OC[C@@H](C)N(Cc1ccccc1)C[C@H](C)[C@H](OC)CN(C)C2=O	-3	-2	-4	·	5
O=C(C[C@@H]1CC[C@H]2[C@@H](COC[C@H](O)CN2Cc2ccc3c(c2)OCO3)O1)Nc1ccc(-c2ccccc2)cc1	3	9.6*	1	·	16
COc1cc([N+](=O)[O-])cc(/C=N/NC(=O)c2cc(C)nc3ccccc23)c1O	1	1	3	-3	64*
COc1ccc(S(=O)(=O)Nc2ccc3c(c2)C(=O)N([C@H](C)CO)C[C@H](C)[C@H](CN(C)C(=O)CCC(F)(F)F)OCCCC[C@H](C)O3)cc1	-2	1	1	·	-1
CCOC(=O)c1sc2nc(Cc3ccc(Cl)cc3)[nH]c(=S)c2c1C	5	12*	6	-7	·
CC1CC(=O)N(c2ccc(NCCc3ccc(O)cc3)c([N+](=O)[O-])c2)C1=O (stereo not given)	-22*	-2	-2	6	8
COc1ccccc1-c1ccc2c(c1)[C@H]1[C@H](CCN1C(=O)C1CCCC1)[C@@H](CO)N2	-2	2	2	·	·
O=C(NC[C@H]1[C@@H](c2ccccc2)[C@@H](CO)N1C(=O)C1CC1)NC1CCCC1	-2	-2	3	·	0
CCCC(=O)NC(NC(=S)Nc1ccc(S(N)(=O)=O)cc1)C(Cl)(Cl)Cl (stereo not given)	·	·	·	-9	28*
CSc1ccccc1OCc1cc(C(=O)N2CCC(c3ccncc3)CC2)no1	-41*	0	2	9	2
COc1ccc(NS(=O)(=O)c2ccc(N/N=C(\C)c3ccncc3)c([N+](=O)[O-])c2)cc1	-23*	·	3	8	5
CC1=NN(C(N)=S)C(=O)C1N=Nc1c(C)n(C)n(-c2ccccc2)c1=O (stereo not given)	-18	1	·	-1	47*
Cc1cccc(OCC(=O)NC(=S)NNC(=O)c2ccncc2)c1	-6	4	-1	0	56*
Cc1ccc(C(=O)Nc2nnc(-c3ccco3)o2)cc1	-51	·	2	8	29
O=C(CSc1cccc2cccnc12)Nc1cc(C(=O)O)cc(C(=O)O)c1	10	3	4	6	68*
C[C@@H]1CCCCO[C@H](CN(C)C(=O)c2ccccc2)[C@@H](C)CN([C@H](C)CO)C(=O)c2cc(NC(=O)Nc3ccccc3)ccc2O1	-1	1	-6	·	-3
Cc1cc(Br)cn2c(Cc3ccsc3)c(-c3ccc(F)cc3)nc12	-27	8.1*	·	·	·
O=C(c1cc(-c2ccccc2)on1)N1CCN(c2ccccc2)CC1	0	-1	1	-17	-9
COCCNc1nc(NC(C)C)nc2ccsc12	14	3	-3	·	·
O=C(Nc1ccc(F)cc1)c1cccnc1NCCc1ccccc1	·	·	·	-11	-8
COCC(=O)N1CCC2(CC1)CN(Cc1ccc3c(c1)OCO3)[C@H](CO)c1c2c2ccc(OC)cc2n1C	2	0	1	·	·
Cc1cc(S(=O)(=O)N(Cc2ccc(C(C)C)cc2)CC2CCCO2)ccc1-n1cnnn1 (stereo not given)	-21*	·	-2	-14	-4
Cc1noc(NC(=O)c2cccc(C(F)(F)F)c2)c1Cl	-48*	-3	-4	-7	-8
SMILES	rRNA inh HTS	F508del corr	ERAP1 HTS inh	PvdQ inh	ARNT TACC3 PPI
CO[C@H]1CN(C)C(=O)c2ccc(NS(=O)(=O)c3cccc(F)c3)cc2OC[C@@H](C)N(C(=O)Cc2cccnc2)C[C@@H]1C	1	0	0	·	1
O=C(O)C(F)=C1c2ccccc2-c2ccccc21	-30*	-2	-12	·	·
COc1ccccc1CN1CC[C@@H]2[C@H]1c1cc(-c3cccc(C(=O)N(C)C)c3)ccc1N[C@@H]2CO	6	3	·	·	6
O=C(NCC[C@@H]1CC[C@H](NS(=O)(=O)c2cccc(Cl)c2)[C@@H](CO)O1)c1cnccn1	1	-3	-1	·	-14
O=C(CN1C(=O)NC2(CCCCCCC2)C1=O)NCc1cccs1	-5	-1	17	0	·
CCCC(=O)Nc1ccc(C(=O)NNC(=S)NC(=O)c2ccc(Br)o2)cc1	-27*	-2	-1	5	-1

Screening data from PubChem BioAssay.
